Laboratory results as given in PMC5540273 (PLoS ONE, 2017).

Columns and labels:
Conditions in all cases: concentration: 1 μM, replicates: in singlicate; n = 1
[1] = tested on: T1, RSK4(Kin.Dom.1-N-terminal)
T1 construct: gene RPS6KA6

[2] = tested on: T2, RSK4(Kin.Dom.2-C-terminal)
T2 construct: gene RPS6KA6

[3] = tested on: S6K1
[4] = tested on: SBK1
[5] = tested on: SGK2
[6] = tested on: SGK3
[7] = tested on: SGK
[8] = tested on: SIK2
[9] = tested on: SIK
[10] = tested on: SLK
[11] = tested on: T3, SNARK
T3 construct: gene NUAK2

[12] = tested on: SNRK
[13] = tested on: SRC
[14] = tested on: SRMS
[15] = tested on: SRPK1
[16] = tested on: SRPK2
[17] = tested on: SRPK3
[18] = tested on: STK16
[19] = tested on: STK33
[20] = tested on: STK35
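Note: KINOMEscan kinase panel screen.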

Fc1cc(Cl)ccc1Nc1ccnc2cc(-c3ccc(CN4CCOCC4)o3)ccc12 [GW560109]
%Inh [1]: 0% | %Inh [2]: 90.3% | %Inh [3]: 26% | %Inh [4]: 37% | %Inh [5]: 6% | %Inh [6]: 0% | %Inh [7]: 0% | %Inh [8]: 100% | %Inh [9]: 97.4% | %Inh [10]: 32% | %Inh [11]: 0% | %Inh [12]: 7% | %Inh [13]: 99.2% | %Inh [14]: 15% | %Inh [15]: 35% | %Inh [16]: 0% | %Inh [17]: 10% | %Inh [18]: 0% | %Inh [19]: 6% | %Inh [20]: 92.1%

CC(C)NCC(Cc1ccccc1)NC(=O)c1cc(Br)c(-c2ccnc3[nH]ccc23)s1.Cl.Cl (centres unmarked) [GSK1383281]
%Inh [1]: 5% | %Inh [2]: 20% | %Inh [3]: 56% | %Inh [4]: 45% | %Inh [5]: 0% | %Inh [6]: 66% | %Inh [7]: 59% | %Inh [8]: 0% | %Inh [9]: 4% | %Inh [10]: 0% | %Inh [11]: 89% | %Inh [12]: 0% | %Inh [13]: 0% | %Inh [14]: 0% | %Inh [15]: 43% | %Inh [16]: 0% | %Inh [17]: 0% | %Inh [18]: 46% | %Inh [19]: 96.6% | %Inh [20]: 0%

O=C(Nc1c(F)cccc1F)c1cc(C(=O)c2ccccc2F)c[nH]1 [GSK1326180]
%Inh [1]: 1% | %Inh [2]: 0% | %Inh [3]: 0% | %Inh [4]: 52% | %Inh [5]: 18% | %Inh [6]: 5% | %Inh [7]: 11% | %Inh [8]: 0% | %Inh [9]: 0% | %Inh [10]: 0% | %Inh [11]: 0% | %Inh [12]: 0% | %Inh [13]: 0% | %Inh [14]: 0% | %Inh [15]: 18% | %Inh [16]: 1% | %Inh [17]: 0% | %Inh [18]: 0% | %Inh [19]: 16% | %Inh [20]: 0%

COc1ccc(NC(=O)c2ccoc2)cc1-c1ccc(C(=O)NCC2CC2)cc1 [GW810437]
%Inh [1]: 8% | %Inh [2]: 0% | %Inh [3]: 9% | %Inh [4]: 48% | %Inh [5]: 0% | %Inh [6]: 19% | %Inh [7]: 25% | %Inh [8]: 0% | %Inh [9]: 0% | %Inh [10]: 0% | %Inh [11]: 18% | %Inh [12]: 12% | %Inh [13]: 10% | %Inh [14]: 25% | %Inh [15]: 0% | %Inh [16]: 0% | %Inh [17]: 12% | %Inh [18]: 0% | %Inh [19]: 0% | %Inh [20]: 0%

CC(C)c1nc(-c2ccc(F)c(NS(=O)(=O)c3c(F)cccc3F)c2)c(-c2ccnc(Nc3ccc(N4CCOCC4)nc3)n2)s1 [GSK1804250]
%Inh [1]: 0% | %Inh [2]: 16% | %Inh [3]: 3% | %Inh [4]: 25% | %Inh [5]: 8% | %Inh [6]: 20% | %Inh [7]: 25% | %Inh [8]: 88% | %Inh [9]: 99.5% | %Inh [10]: 91.4% | %Inh [11]: 17% | %Inh [12]: 0% | %Inh [13]: 100% | %Inh [14]: 99.9% | %Inh [15]: 54% | %Inh [16]: 0% | %Inh [17]: 18% | %Inh [18]: 39% | %Inh [19]: 8% | %Inh [20]: 74%

Cc1ccc(O)cc1Nc1ccnc2cc(-c3ccc(CN4CCCCC4)o3)ccc12 [GW557777]
%Inh [1]: 0% | %Inh [2]: 87% | %Inh [3]: 0% | %Inh [4]: 0% | %Inh [5]: 0% | %Inh [6]: 0% | %Inh [7]: 1% | %Inh [8]: 83% | %Inh [9]: 97.8% | %Inh [10]: 34% | %Inh [11]: 11% | %Inh [12]: 0% | %Inh [13]: 100% | %Inh [14]: 23% | %Inh [15]: 32% | %Inh [16]: 0% | %Inh [17]: 15% | %Inh [18]: 22% | %Inh [19]: 61% | %Inh [20]: 0%

Nc1cccc(-c2ccc3c(N)n[nH]c3c2)c1 [GSK2193613]
%Inh [1]: 0% | %Inh [2]: 25% | %Inh [3]: 0% | %Inh [4]: 8% | %Inh [5]: 0% | %Inh [6]: 34% | %Inh [7]: 33% | %Inh [8]: 0% | %Inh [9]: 0% | %Inh [10]: 2% | %Inh [11]: 22% | %Inh [12]: 0% | %Inh [13]: 0% | %Inh [14]: 3% | %Inh [15]: 54% | %Inh [16]: 16% | %Inh [17]: 0% | %Inh [18]: 15% | %Inh [19]: 0% | %Inh [20]: 0%

COc1cc(Nc2nccc(N3CCC(NC(=O)Nc4ccc5c(c4)OCO5)C3)n2)cc(OC)c1OC (centres unmarked) [GSK1379766]
%Inh [1]: 0% | %Inh [2]: 14% | %Inh [3]: 17% | %Inh [4]: 10% | %Inh [5]: 0% | %Inh [6]: 11% | %Inh [7]: 0% | %Inh [8]: 0% | %Inh [9]: 8% | %Inh [10]: 36% | %Inh [11]: 13% | %Inh [12]: 0% | %Inh [13]: 0% | %Inh [14]: 0% | %Inh [15]: 45% | %Inh [16]: 0% | %Inh [17]: 0% | %Inh [18]: 72% | %Inh [19]: 0% | %Inh [20]: 0%

CCn1cnc2c(NCc3ccccc3)ncnc21 [SKF-96418]
%Inh [1]: 9% | %Inh [2]: 0% | %Inh [3]: 17% | %Inh [4]: 0% | %Inh [5]: 2% | %Inh [6]: 3% | %Inh [7]: 2% | %Inh [8]: 0% | %Inh [9]: 0% | %Inh [10]: 0% | %Inh [11]: 0% | %Inh [12]: 0% | %Inh [13]: 0% | %Inh [14]: 26% | %Inh [15]: 0% | %Inh [16]: 47% | %Inh [17]: 18% | %Inh [18]: 0% | %Inh [19]: 0% | %Inh [20]: 0%

COc1cc(Nc2ccnc3cc(-c4ccncc4)ccc23)cc(OC)c1OC.Cl [GW494610]
%Inh [1]: 19% | %Inh [2]: 0% | %Inh [3]: 17% | %Inh [4]: 100% | %Inh [5]: 5% | %Inh [6]: 2% | %Inh [7]: 19% | %Inh [8]: 74% | %Inh [9]: 91.5% | %Inh [10]: 49% | %Inh [11]: 0% | %Inh [12]: 0% | %Inh [13]: 96.1% | %Inh [14]: 0% | %Inh [15]: 0% | %Inh [16]: 0% | %Inh [17]: 18% | %Inh [18]: 0% | %Inh [19]: 0% | %Inh [20]: 6%
